Pf Dd2 growth – P. falciparum Dd2 growth inhibition | activity change, % at 10 µM | hit rate 2.3% among 94,000 | SYBR Green, 72 h; hits give low values; in the data active = activity change below about -80%; inconclusive = no clear call, values can overlap the other calls
C diff HTS – blocks growth of Clostridium difficile | Clostridium difficile clinical isolate growth, OD600, 24 h; hits give low values | growth activity, negative = inhibition, % at 16 µg/mL (by protocol) | hit rate 0.25% among 86,000 | AID 1259249;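 active = mean growth activity at or below -80% and every replicate also at or below -80%; inconclusive = mean at or below -80% but some replicate above -80%; inactive = mean growth activity above -80%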
T cruzi growth-1 – blocks T. cruzi growth in NIH3T3 culture; T. cruzi beta-gal in NIH3T3, GalScreen luminescence, 90 h; inhibition, % at 8.34 µM; hit rate 5.9% among 77,000; AID 624255;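 active = mean inhibition above about 93%, with at least 55% of replicates each passing it, limit read from the data, passing the limit was not always enough; inconclusive = only one of those two conditions holds; inactive = neither condition holds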
T cruzi growth-2 – blocks T. cruzi growth in NIH3T3 host cells; shares compounds with T cruzi growth-1; T. cruzi beta-gal in NIH3T3, GalScreen luminescence, 90 h; inhibition, % at 8.35 µM; hit rate 72% among 5,600;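 active = mean replicate inhibition above about 95% and at least 55% of replicates individually reaching it, limit read from the data; inconclusive = only one of the two criteria is met; inactive = neither criterion is met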
T cruzi growth-3 – blocks T. cruzi growth in NIH3T3 host cells; shares compounds with T cruzi growth-1; T. cruzi beta-gal in NIH3T3, GalScreen luminescence, 90 h; inhibition, % at 2.09 µM; hit rate 21% among 5,600; AID 651740;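 active = mean inhibition above about 95%, with at least 55% of replicates also reaching it, limit read from the data; inconclusive = meets just one of the two conditions; inactive = meets neither condition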
3T3 cytotox – cytotoxicity in mouse NIH/3T3 fibroblasts | shares compounds with T cruzi growth-1 | NIH/3T3 viability, CellTiter-Glo ATP luminescence, 90 h | cytotoxicity (signal decrease), % at 8.35 µM | hit rate 14% among 5,600;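 active = mean signal decrease across replicates above about 35% based on untreated-well scatter, with enough replicates individually passing, limit read from the data; inconclusive = no rule stated though some were filed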
3T3 cytotox 2 – cytotoxicity in mouse NIH/3T3 fibroblasts. inhibition, % at 24.9 µM. shares compounds with T cruzi growth-1. NIH/3T3 viability, CellTiter-Glo ATP luminescence, 90 h. AID 651744. hit rate 56% among 5,600;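 active = mean loss of cell viability signal at or above a set limit, and enough replicates individually reaching it; inconclusive = meets only the mean limit or only the replicate share; inactive = meets neither condition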
Large screens that a line does not name were inactive (follow-up assays come after a bar, where shown). A selection: hits, their analogues and other compounds. The true share with any hit is near 6.7%.

N#C[C@@H]1[C@H](c2ccc(-c3cccc(F)c3)cc2)[C@H](CO)N1S(=O)(=O)c1cccc(F)c1	T cruzi growth-1 102 | T cruzi growth-2 107 | T cruzi growth-3 inactive | 3T3 cytotox inactive | 3T3 cytotox 2 54
CC(C)C#Cc1ccc2c(c1)O[C@@H](CN(C)C(=O)C1CCC1)[C@@H](C)CN([C@H](C)CO)S2(=O)=O	none (no result: C diff HTS)
C[C@H]1CN([C@@H](C)CO)C(=O)c2cccc(NC(=O)Nc3ccc4c(c3)OCO4)c2O[C@@H]1CN(C)C(=O)Nc1ccc2c(c1)OCO2	none
O=C(C[C@H]1CC[C@@H](NC(=O)Nc2ccc3c(c2)OCO3)[C@@H](CO)O1)NCCCN1CCOCC1	none
C[C@H](CO)N1C[C@H](C)[C@@H](CN(C)CC2CCCCC2)Oc2ccc(NS(=O)(=O)c3ccc(F)cc3)cc2CC1=O	T cruzi growth-1 107 | T cruzi growth-2 107 | T cruzi growth-3 inactive | 3T3 cytotox inactive | 3T3 cytotox 2 104
Cc1cccc(-c2ccc([C@H]3[C@H]4CN(CCC(F)(F)F)CCCCN4[C@H]3CO)cc2)c1	T cruzi growth-1 inconclusive | T cruzi growth-2 102.6 | T cruzi growth-3 116.0 | 3T3 cytotox inactive | 3T3 cytotox 2 105.1
C[C@@H]1CN([C@@H](C)CO)C(=O)c2cc(NC(=O)Nc3ccc(F)cc3)ccc2O[C@@H](C)CCCCO[C@H]1CN(C)Cc1ccc(Cl)c(Cl)c1	T cruzi growth-1 103 (no result: C diff HTS) | T cruzi growth-2 inactive | T cruzi growth-3 110 | 3T3 cytotox 44 | 3T3 cytotox 2 inactive
C[C@@H]1CN([C@H](C)CO)C(=O)c2cc(NC(=O)Nc3ccc(F)cc3)ccc2O[C@@H](C)CCCCO[C@H]1CN(C)S(=O)(=O)c1ccc(F)cc1	none
CC=Cc1ccc2n(c1=O)C[C@@H]1[C@@H](CO)[C@H](C(=O)NCC)[C@H]2N1C(=O)c1ccc(F)cc1 (mixture of isomers)	none
COc1ccc2c3c(n(C)c2c1)[C@@H](CO)N(C(=O)CN(C)C)CC31CCN(C(=O)CN(C)C)CC1	none (no result: T cruzi growth-1)
C[C@H]1CCCCO[C@@H](CN(C)S(=O)(=O)c2ccc(F)cc2)[C@@H](C)CN([C@@H](C)CO)C(=O)c2cc(NC(=O)Nc3ccc(F)cc3)ccc2O1	Pf Dd2 growth inconclusive, T cruzi growth-1 96 | T cruzi growth-2 105 | T cruzi growth-3 99 | 3T3 cytotox inactive | 3T3 cytotox 2 43
C[C@H](CO)N1C[C@H](C)[C@@H](CN(C)C(=O)C2CC2)Oc2ncc(C3=CCCC3)cc2C1=O	none (no result: C diff HTS)
C[C@H]1CCCCO[C@H](CN(C)C(=O)Nc2ccccc2)[C@@H](C)CN([C@@H](C)CO)C(=O)c2cc(NC(=O)Nc3ccccc3)ccc2O1	T cruzi growth-1 98 | T cruzi growth-2 109 | T cruzi growth-3 inactive | 3T3 cytotox inactive | 3T3 cytotox 2 inactive
O=C(Nc1ccccc1)N1CCCCN2[C@H](C1)[C@@H](c1ccc(C#Cc3cccnc3)cc1)[C@@H]2CO	none
C[C@@H]1CCCCO[C@@H](CN(C)C(=O)Nc2cccc3ccccc23)[C@@H](C)CN([C@H](C)CO)C(=O)c2cc(NC(=O)Nc3cccc4ccccc34)ccc2O1	none (no result: C diff HTS)
N#C[C@H]1[C@H](c2ccc(C#Cc3ccccc3F)cc2)[C@@H](CO)N1C(=O)C1CC1	T cruzi growth-1 102 | T cruzi growth-2 100 | T cruzi growth-3 100 | 3T3 cytotox inactive | 3T3 cytotox 2 inactive
COc1ccccc1C#Cc1ccc2c(c1)O[C@H](CN(C)C(C)=O)[C@@H](C)CN([C@H](C)CO)S2(=O)=O	none
CCCNC(=O)[C@H]1[C@H](CO)[C@H]2Cn3c(cccc3=O)[C@H]2N1CC1CCCCC1	none
O=C(C1CCOCC1)N1C[C@@H]2[C@H](c3ccccc31)[C@@H](CO)N2C(=O)Nc1cccc(F)c1	none
COc1ccccc1C#Cc1ccc2c(c1)[C@@H]1[C@@H](CCN1C(=O)Cc1ccccc1)[C@H](CO)N2	none (no result: T cruzi growth-1)
C[C@@H]1CN([C@@H](C)CO)C(=O)c2ccccc2-c2ccccc2CO[C@@H]1CN(C)Cc1ccncc1	T cruzi growth-1 inconclusive | T cruzi growth-2 inactive | T cruzi growth-3 inactive | 3T3 cytotox inactive | 3T3 cytotox 2 inconclusive
CCS(=O)(=O)N1CCCCN2[C@@H](CO)[C@@H](c3ccc(-c4ccccc4C)cc3)[C@@H]2C1	T cruzi growth-1 inconclusive | T cruzi growth-2 97 | T cruzi growth-3 inactive | 3T3 cytotox inconclusive | 3T3 cytotox 2 79
COc1cccc(NC(=O)N2[C@H](CO)[C@@H](c3ccccc3)[C@H]2CNC(C)C)c1	T cruzi growth-1 104 | T cruzi growth-2 inactive | T cruzi growth-3 inactive | 3T3 cytotox inactive | 3T3 cytotox 2 inactive
C[C@@H]1CN([C@H](C)CO)C(=O)c2cccc(NC(=O)c3cnccn3)c2O[C@H]1CN(C)Cc1ccc2c(c1)OCO2	none
CO[C@@H]1CN(C)C(=O)c2ccc(NS(=O)(=O)c3ccccc3)cc2OC[C@H](C)N(C(=O)NC(C)C)C[C@@H]1C	none
O=C(C[C@H]1C[C@H]2c3cc(NC(=O)Nc4ccccc4F)ccc3O[C@H]2[C@@H](CO)O1)NC1CCCC1	none (no result: C diff HTS)
CCc1cnc(N2[C@@H](C#N)[C@@H](c3ccc(C#CC(C)C)cc3)[C@@H]2CO)s1	T cruzi growth-1 97 | T cruzi growth-2 101 | T cruzi growth-3 108 | 3T3 cytotox inactive | 3T3 cytotox 2 74
C[C@@H]1CN([C@@H](C)CO)C(=O)c2cc(C#CC(C)(C)O)cnc2O[C@H]1CN(C)C(=O)CC1CC1	none
COc1cccc(CNC(=O)[C@@H]2[C@@H](CO)[C@@H]3Cn4c(cccc4=O)[C@H]2N3C(=O)C2CCCC2)c1	none (no result: T cruzi growth-1)
C[C@@H]1CCCCO[C@@H](CN(C)C(=O)Nc2ccc(F)cc2)[C@H](C)CN([C@H](C)CO)C(=O)c2cc(NS(=O)(=O)c3ccc(F)cc3)ccc2O1	none
N#Cc1cccc(-c2ccc([C@H]3[C@H]4CN(C(=O)Nc5ccc(F)cc5)CCCCN4[C@H]3CO)cc2)c1	T cruzi growth-1 100.2 | T cruzi growth-2 101.3 | T cruzi growth-3 inactive | 3T3 cytotox inactive | 3T3 cytotox 2 inactive
C[C@H](CO)N1C[C@H](C)[C@H](CN(C)Cc2cccnc2)Oc2cc(-c3ccncc3)ccc2S1(=O)=O	none
O=C(N[C@@H]1CC[C@H](CCn2cc(-c3ccccc3)nn2)O[C@@H]1CO)c1ccccc1F	none
C[C@@H]1CN([C@@H](C)CO)S(=O)(=O)c2ccc(C3=CCCCC3)cc2O[C@H]1CN(C)Cc1ccccc1F	none (no result: T cruzi growth-1)
